Source: PubChem BioAssay AID651819 (National Center for Advancing Translational Sciences (NCATS), 2012)
Among all 360,000 compounds or so, about 1,100 (0.31%) were called active. No stated cut-off is given here; in the data, active means activity change below about -30%; inactive means the rest. This excerpt belongs to a sample that is enriched for actives.

Tested on: cytosolic chaperonin (CCT/TRiC complex)
Experiment: High-Throughput Screening for Modulators of Cytosolic Chaperonin Activity
Details: purified chaperonin ATPase assay, HTRF ADP detection, 30 min; stronger effect = lower value
Procedure, shortened: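 We incubate TRiC, 40 or 20 nM final, with library compounds at 76 uM and 10 uM ATP for 30 min at 37 °C. ADP formed is detected with Transcreener HTRF reagents after 30 min at room temperature.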
On the % scale 0 is the no-effect control and ±100 the full control effect.

Compound | activity change
O=C(Nc1ccncc1)c1cc(-c2ccccn2)nc2ccc(Br)cc12 | -70.4% (active)
C=CCN(N=Nc1cccc([N+](=O)[O-])c1)c1cccc([N+](=O)[O-])c1 | -0.537% (inactive)
COc1ccc(NC(=O)C2CCC(CNS(=O)(=O)c3csc(C(N)=O)c3)CC2)cc1OC (stereo unspecified) | -80.6% (active)
O=C(OCCN1CCOCC1)C1(c2ccccc2)CCCCC1 | 0.343% (inactive)
CN(c1ccccc1)S(=O)(=O)c1ccc(C(=O)NCc2cccnc2)cc1 | 0.104% (inactive)
CCc1ccc(S(=O)(=O)NCC(O)COc2ccc(OC)cc2)cc1 (stereo unspecified) | 2.49% (inactive)
CCOCCCN1C(=O)C2C(C(=O)Nc3ccc(OCC)cc3)C3C=CC2(O3)C1C(=O)NC1CCCCC1 (stereo unspecified) | -2.83% (inactive)
O=C(NCCc1ccc(Cl)cc1)C1CC(=O)N(C2CCCCC2)C1 (stereo unspecified) | -0.359% (inactive)
Cc1nn(CC(=O)NC2CCCCC2)c(=O)c2cccn12 | 0.008% (inactive)
CCN1CCN(C(C(=O)NC2CCCC2)c2cc3c(cc2[N+](=O)[O-])OCO3)CC1 (stereo unspecified) | -0.623% (inactive)
NC(=O)c1nsc(C(=O)N(CCCN2CCOCC2)C(C(=O)NC2CCCCC2)c2ccc(Cl)cc2)c1N (stereo unspecified) | -0.121% (inactive)
CSCCC(NC(=O)C1CCC(C)CC1)C(=O)NCc1ccco1 (stereo unspecified) | -5.62% (inactive)
O=C(NNC(=O)c1cccc(S(=O)(=O)Nc2ccc(Cl)cc2)c1)c1ccc(=O)[nH]c1 | -0.309% (inactive)
CC(=O)Nc1ccc(S(=O)(=O)NCC2CCC(C(=O)NCCc3ccccc3)CC2)cc1 (stereo unspecified) | -1.57% (inactive)
CC(C)(C)OC(=O)CNC(=O)c1[nH]cnc1C(=O)N[C@@H](CCCCN)C(=O)OC(C)(C)C | 0.783% (inactive)
CN(C(=O)CC(NC(=O)c1ccccc1)(c1ccccc1)c1ccccc1)c1ccccc1 | -1.61% (inactive)
CCCCCCn1cc(C(=O)O)c(=O)c2cc(F)c(N3CCCCC3)cc21 | -2.93% (inactive)
CSc1nnc2c(n1)OC(c1cn(C)c3ccccc13)N(C(C)=O)c1ccccc1-2 (stereo unspecified) | -0.161% (inactive)
Cc1nn(-c2ccccc2)c2sc(C(=O)N(Cc3ccco3)C(C)C(=O)NC(C)(C)C)cc12 (stereo unspecified) | 1% (inactive)
COC(=O)c1ccc(SCc2ccccc2)nc1 | -0.717% (inactive)
COC(=O)[C@@H](NC(=O)NCc1cccc(OC)c1)C(C)C | -2.29% (inactive)

Compound | activity change
COc1cc(NC(=O)c2ccc(-c3csc(C)n3)cc2)c(OC)cc1Cl | -4.58% (inactive)
Cc1ccc(C)c(N2CCN(C(=O)CCCCCn3c(=S)[nH]c4ccc(N5CCOCC5)cc4c3=O)CC2)c1 | 1.65% (inactive)
Cc1cccc2c1cnn2C(=O)CCC(=O)NC1CCCCC1 | 0.998% (inactive)
O=C(CSC1=NS(=O)(=O)c2cc(F)ccc2N1)Nc1ccccc1F | 0.641% (inactive)
Cc1cc(C)n2nc(C(=O)Nc3cccc(S(=O)(=O)N4CCOCC4)c3)nc2n1 | -34.4% (active)
COc1cccc(CNS(=O)(=O)c2csc(C(N)=O)c2)c1 | 0.982% (inactive)
C=CCOc1ccc(/C=N/NC(=O)C(C)Sc2ccccn2)cc1OCC (stereo unspecified) | -2.2% (inactive)
COCc1ccc(C(=O)NC2CC(C)(C)Cc3c2cnn3-c2ccc(C)cc2)o1 (stereo unspecified) | -1.13% (inactive)
O=C1CC(c2ccccc2)C(=O)N2C(=O)CC(c3ccccc3)C(=O)N12 (stereo unspecified) | -3.94% (inactive)
Cc1ccccc1CN1CCN(CC(=O)NCc2ccccn2)C1=O | 0.386% (inactive)
Cc1[nH]n(C)c(=O)c1C(=O)c1c(-c2c(Cl)cccc2Cl)noc1C | -45.8% (active)
Cc1ccc(-c2c(C)n([O-])c3c([n+]2=O)CCC3)cc1 | -0.716% (inactive)
O=C(NCCCN1CCCCC1)c1ccc2c(c1)NC(=O)C(N1CCOCC1)S2 (stereo unspecified) | -0.706% (inactive)
COc1ccc(CN2CCCC(CNC(=O)c3ccc(F)cc3)C2)cc1OC (stereo unspecified) | -2.54% (inactive)
O=C(Nc1cc(-c2nc3ncccc3o2)ccc1Cl)c1ccco1 | -2.43% (inactive)
Nc1nc(Nc2ccccc2F)nc(NC2CCCCC2)c1[N+](=O)[O-] | -0.808% (inactive)
Brc1ccc(-c2csc(N/N=C/c3ccc4c(c3)OCO4)n2)cc1 | -49.7% (active)
O=C(Cn1nc([N+](=O)[O-])nc1Br)NC1CCCCC1 | -63% (active)
COc1ccc2c(C)cc3nnnn3c2c1 | -38.8% (active)
O=C1C2C3C=CC(C3)C2C(=O)N1c1ncc([N+](=O)[O-])s1 (stereo unspecified) | -1.62% (inactive)
